AmpC detergent: qHTS Inhibitors of AmpC Beta-Lactamase (assay with detergent); AID 485294, 2010; P00811; AmpC hydrolysis of nitrocefin, absorbance 480 nm, 0.01% Triton; Potency, µM (titrated, usually from 114 µM), hits mostly inhibitors; 370,000 tested, 0.041% active; also: nearly all actives have a fitted effect of over 25% in size
Target sequence (P00811 whole entry, looked up): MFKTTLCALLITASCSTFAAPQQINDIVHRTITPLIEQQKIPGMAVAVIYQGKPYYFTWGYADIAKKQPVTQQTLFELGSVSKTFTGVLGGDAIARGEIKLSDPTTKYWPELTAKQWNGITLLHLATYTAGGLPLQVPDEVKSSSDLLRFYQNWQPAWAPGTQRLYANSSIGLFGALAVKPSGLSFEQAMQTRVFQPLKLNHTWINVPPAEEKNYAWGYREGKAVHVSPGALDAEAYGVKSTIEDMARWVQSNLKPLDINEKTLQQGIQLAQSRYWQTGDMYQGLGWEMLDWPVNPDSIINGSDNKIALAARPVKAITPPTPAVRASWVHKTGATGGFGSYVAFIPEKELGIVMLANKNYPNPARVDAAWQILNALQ
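AmpC (5.3 nM in the dispensed reagent) in 20 mM phosphate pH 7.0 with 0.01% (detergent screen) or 0.0001% Triton X-100 was preincubated with compounds for 15 min at room temperature. Nitrocefin was then added from an 800 uM solution, and hydrolysis was followed at 480 nm.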
VACV mCherry inh: qHTS for Stage-Specific Inhibitors of Vaccinia Orthopoxvirus: mCherry Reporter Primary qHTS | Vaccinia virus mCherry reporter infection, fluorescence | Potency, µM (series often up to 36.5 µM), actives largely listed as inhibitors | 310,000 tested, 0.63% active; calls by dose curve; tested in A549 cells; also: nearly all actives have a fitted effect of over 35% in size
VACV Venus inh: qHTS for Stage-Specific Inhibitors of Vaccinia Orthopoxvirus: Venus Reporter Primary qHTS | Vaccinia virus Venus reporter expression, fluorescence | Potency, µM (titrated, usually from 36.5 µM), most hits filed as inhibitors | 330,000 tested, 0.46% active | AID 720580, 2013; calls by dose curve; tested in A549 cells; also: nearly all actives have a fitted effect of over 30% in size
AmpC inh no detg: qHTS Inhibitors of AmpC Beta-Lactamase (assay without detergent); AmpC nitrocefin hydrolysis, absorbance 480 nm, 0.0001% Triton; Potency, µM (doses to about 57.1 µM), usual class: inhibitors; 330,000 tested, 0.52% active; also: nearly all actives have a fitted effect of over 20% in size
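AmpC (5.3 nM in the dispensed reagent) in 20 mM phosphate pH 7.0 with 0.01% (detergent screen) or 0.0001% Triton X-100 was preincubated with compounds for 15 min at room temperature. Nitrocefin was then added from an 800 uM solution, and hydrolysis was followed at 480 nm.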
Hits are given with their value; – = inactive; ? = inconclusive; · = not tested or not shown; [ ] = another dose, or the depositor's remark. Compounds with a hit are over-represented: about 1.1% of the library has one in this group of screens. Unless noted, calls follow the shape of the dose curve; as a rule, active = well fitted curve in the direction sought with a large enough effect; inconclusive = small, poorly fitted or top-dose-only effect, or another doubt; inactive = no such curve, though single readings can be large; an effect the other way counts as inactive or inconclusive.

SMILES | AmpC detergent | VACV mCherry inh | VACV Venus inh | AmpC inh no detg
COc1ccccc1C1CN(Cc2cnn(C)c2C)Cc2ccccc2O1 (stereo not drawn) | · | – | – | ·
Cc1ccc(SCC(=O)c2c(C)nc3cc(C)ccn23)cc1 | – | · | · | –
N#C/C(=C/c1ccc2c(c1)OCO2)C(=O)NCCc1c[nH]c2ccccc12 | – | · | · | 0.282µM
O=C(Nc1cccc([N+](=O)[O-])c1)c1ccc2ccccc2c1O | – | 10µM | ? | –
CCn1c(-c2cccc(OC)c2)nc2cc(NC(C)=O)cc(C(=O)N(C)CC3COCCO3)c21 (stereo not drawn) | · | – | – | ·
Cc1cccc2cc(CN(CC3CCCO3)C(=O)c3cccc(F)c3)c(N(C)C)nc12 (stereo not drawn) | · | – | – | ·
O=C(/C=C/c1ccc(O)cc1)c1ccc(NC2=C(N3CCCCC3)C(=O)c3ccccc3C2=O)cc1 | – | 1.4µM | ? | –
CN(C)CCC(=O)N1C/C(=C/c2ccccc2)C(=O)/C(=C\c2ccccc2)C1 | · | 8.91µM | 11.2µM | ·
COc1ccc(C2C(C#N)=C(N)Oc3c2ccc2cccnc32)cc1OC (stereo not drawn) | – | 8.9µM | ? | –
O/N=C(/CI)c1ccc2ccccc2c1 | · | – | – | ·
COc1ccc(-n2nnnc2S(=O)(=O)CC(=O)N2CCCCC2)cc1 | – | 12.6µM | ? | –
CCOc1ccccc1NC(=O)C(OC(=O)c1ccc(NC(=O)CC#N)cc1)c1ccccc1 (stereo not drawn) | – | – | – | 7.9µM
CCCc1nc2ccccc2c(C(=O)OCC(=O)NCc2ccc3c(c2)OCO3)c1CC | – | · | · | –
CC(=O)C1CC[C@H]2C3CC[C@@H]4CC(O)CC[C@@]4(C)C3CC[C@]12C (stereo partly drawn) | · | – | – | ·
COC(=O)[C@@]12OC[C@]34[C@H]([C@@H](O)[C@@H]1O)[C@@]1(C)C(=O)C(O[C@@H]5OC(CO)[C@@H](O)[C@@H](O)[C@@H]5O)=C[C@@H](C)[C@@H]1C[C@H]3OC(=O)[C@H](OC(=O)/C=C(\C)C(C)(C)OC(C)=O)[C@@H]24 (stereo partly drawn) | ? | 8.9µM | 8.9µM | –
CC(C)(C)c1csc(NNC(=O)c2ccc(Cl)cc2)n1 | – | 7.08µM | ? | –
COCCn1c(Sc2nc(C)cs2)nc2c1c(=O)[nH]c(=O)n2C | – | – | – | 0.16µM
CC(=O)Nc1cccc(NS(=O)(=O)c2c(C)noc2C)c1 | · | 6.3µM | ? | –
NC(N)=NS(=O)(=O)c1ccc(NC(=S)NC(=O)Cc2ccc(Cl)cc2)cc1 | ? | · | · | 10µM
O=C(Nc1ccccc1Br)c1cnn2c1NC(=C1CC1)C=C2C(F)F | · | – | – | ·
COc1cc2c(cc1NC(=O)Nc1ccc(F)cc1)oc1ccccc12 | ? | – | – | 14.1µM
CN(C)c1ccc(/C=C/c2ccnc3ccccc23)cc1C=O | · | – | – | ·
O=CNc1ccc(/C=C/c2ccnc3ccccc23)cc1 | · | – | – | ·
COc1ccc2[nH]c3c(c2c1)CCN1C(=O)C(CC(=O)NCCC2=CCCCC2)C[C@H](C(=O)N2CCCCC2)[C@@]31C (stereo partly drawn) | · | 10µM | ? | –
COc1ccc(OC)c(CCNC(=O)Cn2sc3nc(C)cc(C)c3c2=O)c1 | 50.1µM | · | · | ?
SMILES | AmpC detergent | VACV mCherry inh | VACV Venus inh | AmpC inh no detg
COc1ccc(C2=NN(C(=O)CSc3nc4ncc(Cl)cc4[nH]3)C(c3ccco3)C2)cc1 (stereo not drawn) | ? | – | – | –[11.4 µM]
CC(C)c1oc(=O)cc2c1[C@@H](O)[C@H]1OC(=O)[C@@]3(C)C[C@@H](O)[C@@H](O)[C@@]2(C)C13 (stereo partly drawn) | ? | ? | 2µM | –
O=[N+]([O-])c1ccc(-c2nc(-c3cccs3)c(-c3cccs3)[nH]2)cc1 | – | 11.2µM | ? | –
COc1ccc2c(c1)C(=O)[C@@H](O)[C@H](c1ccc(OC)c(Br)c1)O2 | – | 4µM | ? | –
C/C(Cn1nnc([N+](=O)[O-])n1)=N\NC(=O)c1ccccc1 | – | ? | 12.6µM | –
CC(Oc1cccc(Cl)c1)C(=O)Nc1ccc(S(=O)(=O)N(C)C2CCN(C)CC2)cc1 (stereo not drawn) | ? | 11µM | ? | –
CCC1CN(CCNC(=O)c2cc(C)nn2CC)Cc2cc(OC)ccc2O1 (stereo not drawn) | · | – | – | ·
CC(I)CCC(C)[n+]1cccc(I)c1 (stereo not drawn) | · | – | – | ·
CO[C@H]1[C@H](NC(=O)c2cccc(F)c2)c2ccccc2C12CCN(Cc1ccco1)CC2 | · | – | – | ·
CCCCCCC[C@@H](C/C=C/CCC(=O)N(C)C/C(=C/Cl)C/C(=C\C(=O)N1C[C@H](O)CC1=O)OC)OC | · | – | ? | –
O=C(CCc1ccccc1)N/N=C\c1cc2c(cc1Br)OCO2 | ? | – | – | –
O=C(c1cc(-c2ccccc2)on1)N1CCOc2ccc(CN3CCN(c4ccccn4)CC3)cc2C1 | · | – | – | ·
